Screening data deposited in PubChem by National Center for Advancing Translational Sciences (NCATS).
A selection: hits, their analogues and other compounds. The true share with any hit is near 21%.
DT40 TDP1 no CPT: qHTS for Inhibitors of human tyrosyl-DNA phosphodiesterase 1 (TDP1): qHTS in cells in absence of CPT. DT40 Tdp1-/- hTDP1 cells, no CPT, ATP luminescence, 48 h. Potency, µM (titrated, usually from 46.2 µM), without a hit: at the highest dose activity change, negative = growth inhibition, hits mostly inhibitors. actives 15% (n = 420,000); further: potency means the concentration at half of the fitted maximal effect; on the % scale 0 is the no-effect control and ±100 the full control effect; nearly all actives have a fitted effect of over 55% in size
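A cellular qHTS used chicken DT40 cells lacking endogenous Tdp1 but carrying stably transfected human TDP1. Compounds were applied without camptothecin, and cell growth kinetics were judged by ATP-dependent luminescence after ≥48 hr.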
ClpP mod: qHTS Assay for Activators of ClpP; purified B. subtilis ClpP, FRET peptide cleavage, 20 min; Potency, µM (titrated, usually from 57.5 µM), without a hit: at the highest dose activity change, negative = active; actives 1.9% (n = 340,000); AID 651965, 2013; active means well fitted falling curve with a large enough effect; inconclusive means small, poorly fitted or top-dose-only effect; inactive means no such curve, though single readings can be large or run the other way; further: potency means the concentration at half of the fitted maximal effect; the source files actives as falling curves though it sought activators and does not explain the sign; nearly all actives have a fitted effect of over 65% in size
Target sequence (P80244 whole entry, looked up): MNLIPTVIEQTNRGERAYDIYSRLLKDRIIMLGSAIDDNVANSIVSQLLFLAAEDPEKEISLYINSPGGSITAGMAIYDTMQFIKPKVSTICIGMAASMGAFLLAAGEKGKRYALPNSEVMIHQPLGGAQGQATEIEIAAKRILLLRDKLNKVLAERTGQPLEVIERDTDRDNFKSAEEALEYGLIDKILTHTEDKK
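FRET quenching reversal measured ClpP activation: 10 microg/mL B. subtilis ClpP at pH 8 with the FRET-FV decapeptide, read at 430 nm after 320 nm excitation. The 20-min minus 0-min signal was scaled between DMSO/no-enzyme wells and ADEP (5.8 microM final).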
IL-1B inflam inh: inflammasome signaling inhibition, IL-1 beta readout; actives 4.7% (n = 360,000); activity change, % at 57.5 µM; THP-1 LPS/ATP IL-1B secretion, AlphaLISA, 16 h; active compounds read low; AID 743279; in the data active means activity change below about -50%; inconclusive means mostly about -30% to -49%; further: on the % scale 0 is the no-effect control and ±100 the full control effect
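THP-1 cells pretreated 1 hr with compounds (up to 57.5 uM final), then stimulated with LPS (250 ng/mL final) plus ATP (1.25 mM final); secreted IL-1B measured by AlphaLISA after 16 hr, decreased signal indicating inhibition.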
TDP1 cell CPT: DT40-hTDP1 cell growth loss with CPT. AID 686979. Potency, µM (top dose mostly 46.2 µM), for the others: at the highest dose activity change, negative = growth inhibition, most hits filed as inhibitors. actives 12% (n = 420,000). chicken DT40 Tdp1-/-;hTDP1 cells + 20 nM CPT, ATP luminescence, 48 h; further: potency means the concentration at half of the fitted maximal effect; on the % scale 0 is the no-effect control and ±100 the full control effect; nearly all actives have a fitted effect of over 55% in size
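Chicken DT40 Tdp1-/- cells stably complemented with human TDP1 were seeded at 400 cells/well in medium containing 20 nM camptothecin, exposed to pin-transferred compounds, and grown at 37 °C for at least 48 hr. Viability was read as ATP luminescence.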
D3 antag: D3 dopamine receptor (human) antagonism; D3R cells, DiscoveRx beta-arrestin luminescence, antagonist mode; active compounds read low; actives 2.5% (n = 360,000); P35462; max response, negative = inhibition, %; in the data active means max response below about -50%; inconclusive means no clear call, values can overlap the other calls; further: on the % scale 0 is the no-effect control and ±100 the full control effect
Target sequence (P35462 whole entry, looked up): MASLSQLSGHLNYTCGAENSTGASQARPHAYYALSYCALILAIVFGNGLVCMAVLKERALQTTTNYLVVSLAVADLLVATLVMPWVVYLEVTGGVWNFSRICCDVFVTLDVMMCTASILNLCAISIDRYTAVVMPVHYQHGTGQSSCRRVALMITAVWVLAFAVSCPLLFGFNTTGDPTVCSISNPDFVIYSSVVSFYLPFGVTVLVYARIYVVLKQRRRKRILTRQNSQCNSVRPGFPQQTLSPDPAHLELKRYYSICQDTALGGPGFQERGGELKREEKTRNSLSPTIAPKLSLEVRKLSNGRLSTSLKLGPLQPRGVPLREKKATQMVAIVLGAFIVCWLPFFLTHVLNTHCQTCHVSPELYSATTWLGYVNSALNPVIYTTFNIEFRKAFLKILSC
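Cells plated overnight at 1500 cells/well, then exposed to library compounds with dopamine controls for 90 minutes at 37 degrees C. DiscoveRx reagent added for 30–60 minutes at room temperature; luminescence read, quantitative HTS format.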
DRD3 agonist: agonists of human D3 dopamine receptor. P35462. max activation, %. D3R DiscoveRx beta-arrestin cells, luminescence, 90 min. actives 0.58% (n = 410,000); in the data active means max activation above about 30%; further: 0% is about no effect
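Agonist-mode cell screen: cells plated at 1500/well and incubated overnight at 37 °C, then exposed to library compounds for 90 min at 37 °C. Detection reagent was added for 30–60 min at room temperature, and luminescence was read.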
* = called active by the depositor; ? = inconclusive; / = not tested or not shown. Unless noted, the call rests on the fitted dose curve; in most records, active means well fitted inhibition curve with a large enough effect; inconclusive means small, poorly fitted or top-dose-only effect; inactive means flat fitted curve, though single readings scatter.

SMILES | DT40 TDP1 no CPT | ClpP mod | IL-1B inflam inh | TDP1 cell CPT | D3 antag | DRD3 agonist
CC(=O)N1CCC2(CCCN(c3ccccc3)C2)CC1 | -14% | / | / | 4% | / | /
COC(=O)c1cn(CCOc2ccccc2OC)c2ccccc12 | 15µM* | 0% | -4 | 18µM* | 17 | 2
N#CCCn1c(=O)cnc2cnc(Oc3ccccc3)nc21 | -1% | / | / | -6% | / | /
Cc1ccc(CNC(=O)CCS(=O)(=O)Cc2ccc(C)cc2)cc1 | 2% | 2% | -9 | -3% | -2 | -18
COc1ccc(CCNC(=O)c2ccc3c(c2)ncn3-c2ccc(C)cc2C)cc1OC | 21µM* | -1% | / | ? | / | 3
COc1cccc(C(C)(O)c2nc(-c3ccccc3)cs2)c1 (centres undefined) | 18µM* | -2% | 5 | 16µM* | 0 | -4
COc1ccccc1OCC(=O)Nc1ccc(NC(=O)COc2ccccc2OC)cc1 | -8% | -1% | 23 | -29% | 2 | 8
N#Cc1cccc(-c2nc3cnc(N4CCOCC4)nc3n(C[C@H]3CCCO3)c2=O)c1 | 5% | / | / | 2% | / | /
CC(C)c1ccc(N2C(=O)CC(Sc3nc4ccccc4o3)C2=O)cc1 (centres undefined) | 5.8µM* | -1% | -1 | 4.6µM* | 14 | -3
Cc1ccc(NC(=S)/N=C(\N)Nc2nc(C)c3ccccc3n2)cc1C | ? | -4% | 19 | ? | -12 | -9
Fc1cccc(-c2cc3nc(-c4ccccc4)cc(N4CCC5(CC4)OCCO5)n3n2)c1 | 23µM* | ? | -14 | ? | -7 | 2
COc1ccc(C2Nc3ccccc3C(=O)N2c2ccccc2)cc1CSc1ccccn1 (centres undefined) | ? | 32µM* | -28 | ? | -2 | -26
COc1ccc(N2CCN(C(=O)CCCCCn3c(=O)[nH]c4ccsc4c3=O)CC2)cc1 | 16µM* | / | -1 | ? | 0 | -5
CN1CCN(Cc2nc3ccccc3c(=O)n2Cc2nc(-c3ccc([N+](=O)[O-])cc3)cs2)CC1 | 5.8µM* | 1% | -97* | 18µM* | 11 | -4
CSc1nn(Cc2ccc(F)cc2)c(N(C(C)=O)C(C)=O)c1S(=O)(=O)c1ccccc1 | ? | -2% | / | -29% | / | 5
COCCNC(=O)COC(=O)/C=C/c1c(C)nn(Cc2ccc(Cl)cc2Cl)c1Cl | 16µM* | 0% | 1 | 15µM* | 1 | 0
CCCn1cnnc1CNC(=O)[C@H]1O[C@@H](n2ccc(N)nc2=O)[C@H](O)[C@@H]1O | -9% | 0% | 20 | 5% | 2 | 7
CC(C)=CCc1c(O)cc2c(c1O)C(=O)CC(c1ccccc1)O2 (centres undefined) | ? | -2% | 21 | -1% | 20 | 0
OCCCNc1ncnc2c1ncn2[C@H]1CN(Cc2ccncc2)C[C@@H](CO)O1 | 1% | 1% | 24 | 19% | 8 | -5
COc1ccc2nc(C)cc(Nc3ccc(N4CCOCC4)cc3)c2c1 | 21µM* | -1% | / | ? | -21 | -8
COc1ccc(-c2csc3ncn(Cc4ccccc4)c(=O)c23)cc1 | ? | -17% | -10 | ? | -21 | 1
Cc1cccc(C(=O)NNc2ncnc3c2cnn3-c2ccc(C)cc2C)c1 | ? | -2% | / | 23µM* | / | -16
COc1cc(C)c(Cc2cnc(N)nc2N)cc1OC | 13µM* | -3% | / | ? | / | 7
COC(=O)c1cc(C(=O)c2ccc(C(C)(C)C)cc2)c[nH]1 | 12µM* | -5% | ? | ? | 10 | 0
Cc1[nH]ccc2cc3nc4ccccc4c3cc12 | 3.7µM* | 4% | -58* | 5.2µM* | 9 | -3
SMILES | DT40 TDP1 no CPT | ClpP mod | IL-1B inflam inh | TDP1 cell CPT | D3 antag | DRD3 agonist
O=C(O)c1nc2nc(Cl)c(Cl)nc2[nH]1 | -12% | -5% | 52 | -5% | -4 | -2
CCOc1ccc(NC(=O)Nc2cc(OCC(F)(F)F)cc(OCC(F)(F)F)c2)cc1 | 2.9µM* | / | -3 | 2.9µM* | 0 | 4
Cc1cc(N2CCCC2=O)ccc1S(=O)(=O)NCCOc1ccccc1 | 15µM* | / | 20 | 18µM* | 12 | -1
CC1(C)CC(Nc2ccc(Nc3ccccc3)cc2)CC(C)(C)N1 | 4.6µM* | 0% | -81* | 16µM* | -14 | 2
Cc1ccc(-c2nnc(SCc3ccc(C#N)cc3)n2Cc2ccco2)cc1 | ? | -3% | -17 | 26µM* | ? | -20
CCN(CC)C(=O)C(=O)Nc1ccc(OC)c(Cl)c1 | 6% | / | 16 | 10% | 9 | 0
CC(=O)C(C(C)=O)C1(O)C(=O)c2ccccc2C1=O | 23µM* | 1% | 21 | 26µM* | 2 | 7
O=C(NC1CCCCC1)/C(=C/c1ccc(Cl)cc1)NC(=O)c1ccccc1 | ? | 1% | / | ? | / | -19
Cc1ccc(S(=O)(=O)n2c(CN3CCCC(C)C3)nc3ccccc32)cc1 (centres undefined) | -23% | -18% | -51* | 2% | -5 | -9
CCn1cc(C(=O)NCC(C)C)c(=O)c2cc(F)c(N3CCN(C)CC3)cc21 | 10% | -2% | -21 | 4% | -6 | 0
Cc1cccc(NC(=O)C(=O)NCCc2csc(-c3ccc(C(F)(F)F)cc3)n2)c1C | -26% | -7% | / | -27% | / | 2
CCCCc1cc(=O)oc2cc(OCC(=O)NC3CCN(Cc4ccccc4)CC3)ccc12 | ? | ? | -25 | ? | -54* | -15
Cc1ccnc(NC(=O)c2ccc(C(=O)c3ccccc3)cc2)c1 | 21µM* | 0% | -17 | 18µM* | -55* | -8
COc1ccccc1-c1cc(NCc2ccccc2)ncn1 | 5.8µM* | / | / | 6.5µM* | / | /
COc1ccc(/C=N/NC(=O)c2cc(-c3cccn3C)n[nH]2)cc1OC | 18µM* | -5% | ? | ? | -12 | -11
